Shown are actives, neighbours in structure and some others; about 3.7% of the full set was active somewhere.
BoNT-A LC inh2: BoNT/A light chain protease inhibitors, primary screen, biochemical, flow cytometry, MLPCN library; Botulinum neurotoxin type A light chain protease (Clostridium botulinum A str. ATCC 3502); multiplex microsphere protease substrate cleavage; inhibition, % at 10 µM; actives 0.17% (n = 360,000); AID 588499, 2011
MazEF act: activators of E. coli MazEF toxin-antitoxin RNase, primary screen, biochemical, fluorescence, uHTS | Endoribonuclease toxin MazF (Escherichia coli (strain K12)), P0AE70 | FAM/BHQ RNA-DNA oligo cleavage fluorescence, 5 h | activation, % at 20 µM | actives 0.32% (n = 350,000) | AID 504720, 2011; in the data active = activation above about 50%
Anthrax LF prot: Bacillus anthracis LF protease inhibitors, primary screen, biochemical, multiplex microsphere, MLPCN library; actives 0.12% (n = 360,000); Lethal factor (Bacillus anthracis), P15917; multiplex microsphere protease cleavage assay; AID 588501, 2011; inhibition, % at 10 µM
Bead autofluor: flagged as autofluorescent in microsphere protease counterscreen. compound autofluorescence counterscreen, microsphere flow cytometry; active compounds read high. fluorescence intensity (test concentration not listed). actives 3.1% (n = 360,000). AID 624483; in the data active = fluorescence intensity above about 16000; inconclusive = no clear call, values can overlap the other calls
BoNT-F LC inh: BoNT/F light chain protease inhibitors, primary screen, biochemical, flow cytometry, MLPCN library. Botulinum neurotoxin type F light chain protease (Clostridium botulinum). Multiplex microsphere protease cleavage assay. inhibition, % at 10 µM. actives 0.22% (n = 360,000). AID 588497, 2011; in the data active = inhibition above about 35%, passing the limit was not always enough; inconclusive = no clear call, values can overlap the other calls
A number is an active result; i = inactive; ? = inconclusive; nt = no result given. Rule as the data show it, unless noted: active = inhibition above about 30%; inconclusive = no clear call, values can overlap the other calls; inactive = below that.

SMILES | BoNT-A LC inh2 | MazEF act | Anthrax LF prot | Bead autofluor | BoNT-F LC inh
O=C(CN1C(=O)COc2ccccc21)N1CCCc2ccccc21 | i | i | i | 22767 | i
O=C1NC(=O)C2(Cc3ccccc3N3CCCC32)C(=O)N1c1cccc(Cl)c1 (configuration not stated) | ? | i | i | 20287 | i
c1ccc2c(c1)ncn2-c1cncnc1 | i | nt | i | i | i
CN(C)c1ccc(P(=O)(OCc2ccccc2)C(O)c2cccnc2)cc1 (configuration not stated) | i | i | i | 20409 | i
Cc1ccccc1N1C(=O)CC(=O)NC1=O | i | i | i | 21951 | i
Cc1c(-c2cccs2)[n+](=O)c2c(n1[O-])CCCC2 | i | i | i | 20042 | i
CC1=C(C(=O)N2CCOCC2)CC(CC(=O)NC2CCCC2)C(=O)N1Cc1ccccc1 (configuration not stated) | i | i | i | i | i
O=C(NCc1ccco1)C1Cc2ccccc2CN1S(=O)(=O)c1ccccc1F (configuration not stated) | i | i | i | 23284 | i
Cc1ccc(-c2nnn(CC(=O)N(CC(=O)NC(C)C)c3cnc4ccccc4c3)n2)o1 | i | i | i | i | i
Cc1ccc(NC2CCCN(C(=O)C3CCCC3)C2)cc1C (configuration not stated) | i | i | i | i | i
COc1ccc(N2C(=O)CCC(C(C)=O)=C2C)cc1 | ? | i | i | 22405 | i
CCc1cc(C(=O)OC)c(NC(=O)CC2SC(N)=NC2=O)s1 (configuration not stated) | i | i | i | i | i
COc1cc(S(=O)(=O)N2CCN(c3ccccc3)CC2)ccc1Cl | i | i | i | i | i
O=[N+]([O-])c1ccc(-c2nc(Cl)c3c(n2)CCCC3)o1 | i | i | i | i | i
COc1ccc(CCn2c(O)c(C=NCCN3CCCCC3)c(=O)[nH]c2=O)cc1OC | i | i | i | 20570 | i
CCCn1c(=O)[nH]c2ccccc21 | i | i | i | i | i
COc1ccc(-c2cc(C(=O)O)c(C)o2)cc1OC | i | i | i | 20243 | i
CC(C)c1ccc(NC(=O)CSc2nnc(-c3ccccn3)n2C)cc1 | i | i | i | i | i
Nc1ncnc2c1ncn2[C@@H]1O[C@H](CNC(=O)OC[C@@H](N)Cc2ccccc2)[C@@H](O)[C@H]1O | i | nt | i | i | i
Cc1cc2nc(NC(=O)C3(C)CCN(C)C3)[nH]c2cc1C (configuration not stated) | i | nt | i | i | i
Cc1ccc(CNC(=O)c2ccc(N3CCCC3=O)cc2)cc1 | i | i | i | i | i
CC1=C(C)[N+](=O)C2CCCCC2N1[O-] (configuration not stated) | ? | i | i | 17133 | i
CC1(C)CC(=O)C(C=NCCc2ccc(S(N)(=O)=O)cc2)=C(O)C1 | i | i | i | 23978 | i
O=C(Nc1nnc([C@H]2C[C@H](O)[C@@H](CO)O2)s1)c1cccc(OC(F)(F)F)c1 | i | nt | i | i | i
CC(=O)Nc1ccc(-c2ccnc3c2CC(C)(C(=O)NCc2cccc(Cl)c2)O3)cc1 (configuration not stated) | i | nt | i | i | i
SMILES | BoNT-A LC inh2 | MazEF act | Anthrax LF prot | Bead autofluor | BoNT-F LC inh
COc1cc(NC(=O)c2ccco2)c(OC)cc1NC(=O)CCC(=O)Nc1cc(C)cc(C)c1 | i | i | i | 20576 | i
C=CCN(C(=O)CNC(=O)c1ccco1)C(C(=O)NC1CCCC1)c1ccc(OC)cc1 (configuration not stated) | i | i | i | i | i
COC(=O)C1=C(C)NC(C)=C(C(=O)OC)C1c1cn(-c2ccccc2)nc1-c1ccco1 | i | i | i | 16749 | i
C#CCONC(=O)c1cc(OCC(F)(F)F)ccc1OCC(F)(F)F | i | i | i | 22449 | i
CCN(c1ccccc1)S(=O)(=O)c1cc(OC)ccc1OC | i | i | i | 22526 | i
COC(=O)CSc1nnc(-c2ccncc2)n1N | i | i | i | 19048 | i
CC(=O)Oc1ccc(Cn2c(C)c(C(=O)NCc3ccc4c(c3)OCCO4)sc2=O)cc1 | i | nt | i | i | i
CCc1ccc(-c2cc(C)no2)cc1S(=O)(=O)N1CCOc2ccccc21 | i | i | i | i | i
CC1CCN(C(=O)C2c3ccccc3C(=O)N3CCc4ccccc4C23)CC1 (configuration not stated) | i | i | i | 22497 | i
CC(C)(C)OC(=O)NCCCCCc1nnc(SCC(=O)Nc2cccc(Cl)c2)o1 | i | i | i | 16480 | i
CCNC(=O)CN(CCc1ccccc1)S(=O)(=O)c1ccc(OC)cc1 | i | i | i | 16480 | i
COc1cccc(CNC(=O)c2cccc(Br)c2)c1 | i | i | i | i | i
CCOC(=O)CSc1nc(-c2ccccc2)nc2ccc(F)cc12 | ? | i | ? | ? | i
C=CCOC(=O)C1=C(C)NC(C)=C(C(=O)OCC=C)C1/C=C/c1ccccc1 | i | i | i | i | i
CN(Cc1ccccc1)C(=O)c1ccccc1NC(=O)c1ccccc1 | i | i | i | 22709 | i
COc1ccc([C@@H]2Sc3cc(OC)ccc3N(CCN(C(C)C)C(C)C)C(=O)[C@H]2OC(C)=O)cc1 | i | i | i | 20962 | i
NC1CCCCC1N=Cc1c(O)n(CCc2ccc(F)cc2)c(=O)[nH]c1=O (configuration not stated) | i | i | i | ? | 45
O=C(Cn1nnc(-c2ccc(CN3CCOCC3)cc2)n1)Nc1nc(-c2ccccc2)cs1 | i | i | i | 21308 | i
COCCNc1nc(NCCCN2CCCC2=O)c2sccc2n1 | i | nt | i | i | i
COc1cccc(N2C(=O)CC(=O)NC2=O)c1 | i | i | i | 23335 | i
Cc1cccc(NC(=O)/C=C/c2cccs2)n1 | i | i | i | 21452 | i
CCN(Cc1ccccc1)Cc1cccc([N+](=O)[O-])c1 | i | i | i | i | i
COC(=O)c1c(C)[nH]c(C(=O)C(C)OC(=O)C2CC2)c1C (configuration not stated) | i | i | i | i | i
NS(=O)(=O)c1ccc(CCNC(=O)c2ccccc2F)cc1 | i | i | i | 16685 | i
CCN1CCN(Cc2c(OC)ccc3ccccc23)CC1 | i | i | i | 19532 | i
COc1ccc(-c2cc(C)no2)cc1S(=O)(=O)N1CCOc2ccc(C)cc21 | i | 76 | i | i | i
O=C(NC1CCCCC1)N(Cc1cc2cc3c(cc2[nH]c1=O)OCCO3)CC1CCCO1 (configuration not stated) | ? | i | i | 18971 | i
Cc1ccc(C(=O)NNC(=O)c2cc(OCC(F)(F)F)ccc2OCC(F)(F)F)cc1 | ? | i | i | 21489 | i
CC1(c2ccccn2)Nc2ccccc2-c2nc3ccccc3n21 (configuration not stated) | i | i | i | 22286 | i
O=c1oc(-c2cccs2)nc2sc3c(c12)CCC3 | i | i | i | i | i

Screening results from PubChem.
